Measurements from the supplement of paper PMC10849652.
Of roughly 8,800 targets only a part is listed; those with a hit were picked by preference. About 0.5% of all pairs of compound and target were hits.

What was measured:
Assay in all cases: log2 fold change, soluble protein after heating vs DMSO (PISA); higher = thermal stabilisation; K562 lysate, 10 uM; active = over 0.2 and 3.5 SD of the protein, either way, in both replicates (recomputed)
lapatinib = compound: CS(=O)(=O)CCNCc1ccc(-c2ccc3ncnc(Nc4ccc(OCc5cccc(F)c5)c(Cl)c4)c3c2)o1 [lapatinib]
How it was run: (§1)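 The values are log-two fold changes in thermal stability compared with solvent controls and come from duplicates. They were obtained by TMTpro 16plex LC-MS/MS, with channel sums equalised, on the supernatant after 21,000xg for 90 min. That supernatant came from crude K562 extract at 1 mg/mL protein treated with 10 μM compound for 30 min, heated for 3 min across 48°C-58°C, pooled and brought to 0.5% NP-40 at 4°C.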

pictilisib = compound: CS(=O)(=O)N1CCN(Cc2cc3nc(-c4cccc5[nH]ncc45)nc(N4CCOCC4)c3s2)CC1 [pictilisib]
How it was run: as §1

crizotinib = compound: C[C@@H](Oc1cc(-c2cnn(C3CCNCC3)c2)cnc1N)c1c(Cl)ccc(F)c1Cl [crizotinib]
How it was run: as §1

[1] = compound: C[C@H](C1=CC=C(C=C1)C(=O)NC2=C3C=CNC3=NC=C2)N
How it was run: as §1

duvelisib = compound: C[C@H](Nc1ncnc2nc[nH]c12)c1cc2cccc(Cl)c2c(=O)n1-c1ccccc1 [duvelisib]
How it was run: as §1

gandotinib = compound: Cc1cc(Nc2cc(CN3CCOCC3)c3nc(C)c(Cc4ccc(Cl)cc4F)n3n2)n[nH]1 [gandotinib]
How it was run: as §1

tozasertib = compound: Cc1cc(Nc2cc(N3CCN(C)CC3)nc(Sc3ccc(NC(=O)C4CC4)cc3)n2)n[nH]1 [tozasertib]
How it was run: as §1

doramapimod = compound: Cc1ccc(-n2nc(C(C)(C)C)cc2NC(=O)Nc2ccc(OCCN3CCOCC3)c3ccccc23)cc1 [doramapimod]
How it was run: as §1

bafetinib = compound: Cc1ccc(NC(=O)c2ccc(CN3CC[C@H](N(C)C)C3)c(C(F)(F)F)c2)cc1Nc1nccc(-c2cncnc2)n1 [bafetinib]
How it was run: as §1

[2] = compound: Cc1cccc(CC(=O)N2CCc3c2ccc(-c2cn(C)c4ncnc(N)c24)c3F)n1
How it was run: as §1

Measured: log2 fold change

HECTD4 (UniProt J3KPF0)
inactive: lapatinib -0.024 | pictilisib -0.043 | crizotinib -0.127 | [1] -0.005 | duvelisib -0.004 | gandotinib -0.024 | tozasertib 0.01 | doramapimod -0.002 | bafetinib -0.083 | [2] 0.101

INTS1 (UniProt Q8N201)
Sequence of UniProt Q8N201 (Q8N201 whole entry, looked up): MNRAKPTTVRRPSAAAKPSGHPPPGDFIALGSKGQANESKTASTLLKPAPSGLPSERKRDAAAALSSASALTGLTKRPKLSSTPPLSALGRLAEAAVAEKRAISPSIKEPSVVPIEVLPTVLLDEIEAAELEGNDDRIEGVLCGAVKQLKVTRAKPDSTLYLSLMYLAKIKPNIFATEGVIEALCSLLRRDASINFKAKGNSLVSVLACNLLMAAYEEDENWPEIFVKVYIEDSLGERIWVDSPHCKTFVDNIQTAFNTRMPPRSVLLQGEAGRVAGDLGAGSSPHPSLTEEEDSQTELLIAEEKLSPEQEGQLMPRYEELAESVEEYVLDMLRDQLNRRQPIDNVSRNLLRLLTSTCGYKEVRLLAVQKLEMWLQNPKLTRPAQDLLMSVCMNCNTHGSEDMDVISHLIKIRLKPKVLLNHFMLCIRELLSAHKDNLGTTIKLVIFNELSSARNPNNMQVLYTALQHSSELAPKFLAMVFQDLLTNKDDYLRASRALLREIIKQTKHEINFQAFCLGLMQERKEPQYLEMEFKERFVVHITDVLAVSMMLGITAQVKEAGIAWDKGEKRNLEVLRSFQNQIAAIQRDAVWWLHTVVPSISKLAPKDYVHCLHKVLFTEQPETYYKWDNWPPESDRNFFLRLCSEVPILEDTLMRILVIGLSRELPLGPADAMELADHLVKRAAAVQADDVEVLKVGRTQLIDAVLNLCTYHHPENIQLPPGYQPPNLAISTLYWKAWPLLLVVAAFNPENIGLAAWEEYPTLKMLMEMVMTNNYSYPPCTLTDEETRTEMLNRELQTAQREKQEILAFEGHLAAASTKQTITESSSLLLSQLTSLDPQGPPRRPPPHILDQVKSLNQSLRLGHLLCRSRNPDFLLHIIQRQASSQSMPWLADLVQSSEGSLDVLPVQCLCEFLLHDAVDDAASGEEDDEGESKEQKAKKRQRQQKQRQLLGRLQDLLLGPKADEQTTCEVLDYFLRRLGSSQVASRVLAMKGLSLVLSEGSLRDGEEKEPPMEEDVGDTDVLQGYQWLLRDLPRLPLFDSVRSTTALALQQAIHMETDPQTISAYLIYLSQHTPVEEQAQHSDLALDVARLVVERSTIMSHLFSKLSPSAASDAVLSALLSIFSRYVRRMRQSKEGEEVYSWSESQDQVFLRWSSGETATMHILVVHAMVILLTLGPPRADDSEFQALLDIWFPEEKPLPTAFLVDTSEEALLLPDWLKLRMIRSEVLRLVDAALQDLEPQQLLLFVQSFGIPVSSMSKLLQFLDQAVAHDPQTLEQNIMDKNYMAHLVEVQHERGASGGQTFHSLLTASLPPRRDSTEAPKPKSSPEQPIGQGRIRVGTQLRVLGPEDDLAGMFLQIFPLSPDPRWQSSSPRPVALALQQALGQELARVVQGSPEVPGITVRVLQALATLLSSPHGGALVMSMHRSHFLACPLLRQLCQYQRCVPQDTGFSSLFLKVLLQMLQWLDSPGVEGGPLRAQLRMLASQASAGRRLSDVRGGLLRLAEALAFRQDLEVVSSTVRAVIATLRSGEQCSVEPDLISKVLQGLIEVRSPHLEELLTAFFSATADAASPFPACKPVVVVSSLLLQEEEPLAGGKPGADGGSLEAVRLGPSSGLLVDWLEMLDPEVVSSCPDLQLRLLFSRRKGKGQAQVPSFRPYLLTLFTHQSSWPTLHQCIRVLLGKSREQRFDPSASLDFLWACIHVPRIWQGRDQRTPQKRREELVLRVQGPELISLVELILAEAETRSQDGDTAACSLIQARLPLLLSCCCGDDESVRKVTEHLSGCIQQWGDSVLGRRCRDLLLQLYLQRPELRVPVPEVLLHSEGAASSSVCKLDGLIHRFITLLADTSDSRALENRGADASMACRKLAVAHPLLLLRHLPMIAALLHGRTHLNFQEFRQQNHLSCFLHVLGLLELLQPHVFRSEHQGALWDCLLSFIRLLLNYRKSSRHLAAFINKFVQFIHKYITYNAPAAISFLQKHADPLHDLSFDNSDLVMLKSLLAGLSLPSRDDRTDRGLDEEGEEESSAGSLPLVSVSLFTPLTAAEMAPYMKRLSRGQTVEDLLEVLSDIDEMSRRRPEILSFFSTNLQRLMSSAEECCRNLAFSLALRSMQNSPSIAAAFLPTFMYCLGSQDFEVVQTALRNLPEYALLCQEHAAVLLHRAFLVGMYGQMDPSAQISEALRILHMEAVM
inactive: lapatinib -0.051 | pictilisib -0.011 | crizotinib -0.067 | [1] 0.05 | duvelisib -0.04 | gandotinib -0.136 | tozasertib 0.007 | doramapimod -0.001 | bafetinib -0.164 | [2] 0.031

GRK2 (UniProt P25098)
inactive: lapatinib -0.063 | pictilisib 0.015 | crizotinib -0.038 | [1] 0.024 | duvelisib 0.017 | gandotinib 0.077 | tozasertib -0.02 | doramapimod 0.033 | bafetinib -0.017 | [2] -0.035

HDAC10 (UniProt Q969S8)
inactive: lapatinib -0.101 | pictilisib -0.019 | crizotinib -0.015 | [1] -0.042 | duvelisib -0.014 | gandotinib 0.029 | tozasertib 0.068 | doramapimod -0.046 | bafetinib 0.035 | [2] 0.061

HIST2H2AA3 (UniProt Q6FI13)
inactive: lapatinib 0.001 | pictilisib -0.016 | crizotinib 0.049 | duvelisib -0.044 | gandotinib -0.143 | tozasertib 0.022 | doramapimod -0.088 | bafetinib 0.159 | [2] -0.171
active: [1] 0.555

HADHA (UniProt P40939)
inactive: lapatinib 0.1 | pictilisib 0.077 | crizotinib 0.063 | [1] -0.01 | duvelisib 0.037 | gandotinib 0.129 | tozasertib -0.013 | doramapimod 0.207 | bafetinib 0.032 | [2] -0.053

INTS8 (UniProt Q75QN2)
Sequence of UniProt Q75QN2 (Q75QN2 whole entry, looked up): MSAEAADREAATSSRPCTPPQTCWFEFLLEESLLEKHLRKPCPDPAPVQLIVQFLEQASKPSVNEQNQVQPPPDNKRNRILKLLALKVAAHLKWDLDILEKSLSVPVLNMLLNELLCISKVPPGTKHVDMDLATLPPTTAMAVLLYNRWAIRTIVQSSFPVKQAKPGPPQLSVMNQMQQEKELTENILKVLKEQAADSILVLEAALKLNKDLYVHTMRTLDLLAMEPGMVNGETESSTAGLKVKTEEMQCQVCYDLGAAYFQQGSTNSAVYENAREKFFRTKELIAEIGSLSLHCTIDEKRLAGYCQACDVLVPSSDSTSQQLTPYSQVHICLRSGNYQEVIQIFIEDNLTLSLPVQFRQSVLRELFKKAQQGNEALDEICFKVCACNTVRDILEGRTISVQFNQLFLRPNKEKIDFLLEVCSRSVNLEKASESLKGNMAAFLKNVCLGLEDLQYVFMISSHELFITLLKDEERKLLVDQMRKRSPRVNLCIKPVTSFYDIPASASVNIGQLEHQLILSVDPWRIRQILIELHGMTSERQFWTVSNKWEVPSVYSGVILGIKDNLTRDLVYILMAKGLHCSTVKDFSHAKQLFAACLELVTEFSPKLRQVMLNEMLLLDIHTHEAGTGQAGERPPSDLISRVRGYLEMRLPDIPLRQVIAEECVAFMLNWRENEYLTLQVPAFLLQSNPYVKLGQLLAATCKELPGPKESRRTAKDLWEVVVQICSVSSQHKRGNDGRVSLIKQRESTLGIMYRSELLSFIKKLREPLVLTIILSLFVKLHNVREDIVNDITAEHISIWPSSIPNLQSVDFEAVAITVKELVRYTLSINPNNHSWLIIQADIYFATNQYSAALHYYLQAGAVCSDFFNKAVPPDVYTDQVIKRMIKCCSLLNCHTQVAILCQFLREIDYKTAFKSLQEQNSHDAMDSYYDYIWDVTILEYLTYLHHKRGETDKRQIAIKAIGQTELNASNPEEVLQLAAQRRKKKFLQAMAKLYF
inactive: lapatinib 0.028 | pictilisib 0.104 | crizotinib -0.046 | [1] 0.015 | duvelisib -0.051 | gandotinib -0.163 | tozasertib 0.04 | doramapimod 0.021 | bafetinib -0.142 | [2] 0.036

ISCA1 isoform 2 (UniProt Q9BUE6)
Sequence of UniProt Q9BUE6 (Q9BUE6 whole entry, looked up): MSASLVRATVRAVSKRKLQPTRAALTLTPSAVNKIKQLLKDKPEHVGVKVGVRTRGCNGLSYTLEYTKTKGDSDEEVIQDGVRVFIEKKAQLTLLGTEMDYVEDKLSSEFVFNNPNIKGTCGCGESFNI
active: [1] 0.343
inactive: lapatinib 0.054 | pictilisib -0.08 | crizotinib -0.011 | duvelisib 0.012 | gandotinib -0.132 | tozasertib -0.004 | doramapimod 0.011 | bafetinib 0.067 | [2] -0.223

ILRUN (UniProt Q9H6K1)
inactive: lapatinib -0.045 | pictilisib -0.033 | crizotinib 0.009 | [1] -0.025 | duvelisib 0.016 | gandotinib 0.012 | tozasertib 0.013 | doramapimod -0.028 | bafetinib -0.023 | [2] -0.017

ILKAP (UniProt Q9H0C8)
inactive: lapatinib 0.04 | pictilisib 0.049 | crizotinib 0.026 | [1] 0.022 | duvelisib 0.007 | gandotinib -0.052 | tozasertib 0.031 | doramapimod 0.029 | bafetinib 0.001 | [2] -0.021

INPP4A (UniProt Q96PE3)
inactive: lapatinib -0.028 | pictilisib -0.116 | crizotinib -0.024 | [1] -0.086 | duvelisib 0.025 | gandotinib 0.003 | tozasertib 0.065 | doramapimod 0.014 | bafetinib 0.132 | [2] 0.128

HNRNPH2 (UniProt P55795)
inactive: lapatinib 0.025 | pictilisib -0.004 | crizotinib -0.097 | [1] -0.048 | duvelisib -0.024 | gandotinib 0.068 | tozasertib -0.032 | doramapimod 0.062 | bafetinib 0.018 | [2] 0.008

HAUS3 (UniProt Q68CZ6)
inactive: lapatinib -0.011 | pictilisib -0.001 | crizotinib -0.084 | [1] 0.013 | duvelisib -0.042 | gandotinib -0.059 | tozasertib 0.014 | doramapimod -0.034 | bafetinib -0.11 | [2] 0.079

GSTZ1 (UniProt G3V4T6)
inactive: lapatinib 0 | pictilisib 0.04 | crizotinib -0.015 | [1] -0.067 | duvelisib 0.028 | gandotinib 0.061 | tozasertib 0.004 | doramapimod -0.035 | bafetinib -0.071 | [2] 0.146

IARS (UniProt P41252)
inactive: lapatinib -0.032 | pictilisib -0.006 | crizotinib -0.045 | [1] 0.059 | duvelisib -0.001 | gandotinib -0.13 | tozasertib 0.013 | doramapimod 0.016 | bafetinib -0.015 | [2] -0.041

IL18R1 (UniProt Q13478)
inactive: lapatinib -0.112 | pictilisib 0.207 | crizotinib -0.076 | [1] -0.116 | duvelisib -0.049 | gandotinib 0.092 | tozasertib 0.063 | doramapimod -0.111 | bafetinib -0.031 | [2] 0.045

HMGCS1 (UniProt Q01581)
inactive: lapatinib 0.077 | pictilisib 0.018 | crizotinib 0.001 | [1] -0.031 | duvelisib 0.003 | gandotinib 0.006 | tozasertib -0.006 | doramapimod 0.036 | bafetinib 0.013 | [2] -0.004

HMGB2 (UniProt P26583)
Sequence of UniProt P26583 (P26583 whole entry, looked up): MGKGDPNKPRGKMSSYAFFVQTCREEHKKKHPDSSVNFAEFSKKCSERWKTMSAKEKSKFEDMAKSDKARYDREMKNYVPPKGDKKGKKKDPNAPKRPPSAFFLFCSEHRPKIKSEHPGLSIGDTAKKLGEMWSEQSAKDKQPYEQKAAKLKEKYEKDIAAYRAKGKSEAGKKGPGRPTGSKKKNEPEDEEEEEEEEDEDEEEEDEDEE
active: [1] 0.266 | [2] -0.244
inactive: lapatinib 0.006 | pictilisib 0.021 | crizotinib 0.052 | duvelisib -0.01 | gandotinib -0.16 | tozasertib -0.022 | doramapimod -0.088 | bafetinib 0.14

IMPDH2 (UniProt P12268)
inactive: lapatinib 0.027 | pictilisib 0.043 | crizotinib -0.007 | [1] -0.011 | duvelisib -0.012 | gandotinib -0.04 | tozasertib -0.017 | doramapimod 0.029 | bafetinib 0.041 | [2] 0.012

INTS10 (UniProt Q9NVR2)
Sequence of UniProt Q9NVR2 (Q9NVR2 whole entry, looked up): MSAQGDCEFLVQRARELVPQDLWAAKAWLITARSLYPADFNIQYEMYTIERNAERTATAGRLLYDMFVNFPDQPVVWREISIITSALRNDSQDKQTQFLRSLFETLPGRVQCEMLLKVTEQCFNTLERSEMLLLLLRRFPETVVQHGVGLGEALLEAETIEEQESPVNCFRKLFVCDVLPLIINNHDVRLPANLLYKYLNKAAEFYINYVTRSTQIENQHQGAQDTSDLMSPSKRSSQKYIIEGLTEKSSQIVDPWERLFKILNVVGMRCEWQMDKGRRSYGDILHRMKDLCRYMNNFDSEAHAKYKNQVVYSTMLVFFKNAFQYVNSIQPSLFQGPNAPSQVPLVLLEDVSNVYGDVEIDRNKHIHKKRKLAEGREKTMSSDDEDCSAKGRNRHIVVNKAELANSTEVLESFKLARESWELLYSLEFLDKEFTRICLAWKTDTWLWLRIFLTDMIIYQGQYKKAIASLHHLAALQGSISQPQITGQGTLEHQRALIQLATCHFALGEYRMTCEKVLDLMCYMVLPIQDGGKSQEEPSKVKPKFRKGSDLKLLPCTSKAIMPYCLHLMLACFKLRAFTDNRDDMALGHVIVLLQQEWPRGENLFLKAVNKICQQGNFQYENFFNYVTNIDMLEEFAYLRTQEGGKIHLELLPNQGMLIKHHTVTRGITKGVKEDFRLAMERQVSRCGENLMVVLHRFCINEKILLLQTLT
inactive: lapatinib 0.097 | pictilisib -0.093 | crizotinib -0.04 | [1] 0.027 | duvelisib -0.09 | gandotinib -0.168 | tozasertib 0.011 | doramapimod 0.026 | bafetinib -0.052 | [2] 0

HSD17B12 (UniProt Q53GQ0)
active: lapatinib 0.31 | gandotinib 0.41
inactive: pictilisib -0.034 | crizotinib -0.025 | [1] -0.158 | duvelisib -0.08 | tozasertib 0.011 | doramapimod 0.047 | bafetinib -0.019 | [2] 0.149

GNE isoform 2 (UniProt Q9Y223)
Sequence of UniProt Q9Y223 (Q9Y223 whole entry, looked up): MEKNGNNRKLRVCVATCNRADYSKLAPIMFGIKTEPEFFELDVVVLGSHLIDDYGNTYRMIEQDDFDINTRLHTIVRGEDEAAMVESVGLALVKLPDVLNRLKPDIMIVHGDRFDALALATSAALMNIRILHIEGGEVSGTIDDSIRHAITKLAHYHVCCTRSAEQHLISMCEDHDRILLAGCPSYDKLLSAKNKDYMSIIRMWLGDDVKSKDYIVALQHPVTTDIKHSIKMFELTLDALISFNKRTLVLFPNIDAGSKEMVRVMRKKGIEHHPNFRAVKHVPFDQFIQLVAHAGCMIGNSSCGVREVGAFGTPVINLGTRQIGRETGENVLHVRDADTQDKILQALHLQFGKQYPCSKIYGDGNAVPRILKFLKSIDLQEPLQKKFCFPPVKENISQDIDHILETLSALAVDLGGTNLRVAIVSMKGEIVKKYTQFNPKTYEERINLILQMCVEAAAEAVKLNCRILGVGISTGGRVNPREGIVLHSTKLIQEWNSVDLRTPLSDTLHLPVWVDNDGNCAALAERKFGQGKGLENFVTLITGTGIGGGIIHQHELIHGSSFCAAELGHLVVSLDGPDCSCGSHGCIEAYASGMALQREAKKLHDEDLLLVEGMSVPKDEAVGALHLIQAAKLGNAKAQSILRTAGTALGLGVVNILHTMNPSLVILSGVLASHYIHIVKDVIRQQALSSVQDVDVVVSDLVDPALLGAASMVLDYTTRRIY
inactive: lapatinib 0.012 | pictilisib -0.005 | crizotinib -0.053 | [1] -0.01 | duvelisib -0.011 | gandotinib -0.127 | tozasertib -0.008 | doramapimod 0.021 | bafetinib -0.031 | [2] 0.034

HNRNPL, A0A3B3ITJ4
inactive: lapatinib -0.011 | pictilisib -0.002 | bafetinib -0.083

HTT (UniProt P42858)
inactive: pictilisib -0.028 | crizotinib -0.042 | [1] -0.012 | duvelisib -0.016 | gandotinib -0.124 | tozasertib 0.002 | doramapimod 0.006 | bafetinib -0.112 | [2] 0.094
